Target: FAM178A
Test: pooled miR-30 sensor sort-seq; sequence = guide strand
Conditions: shRNA
Note: reference of the scale not given here.

In order of rising sensor-assay potency score (higher = more potent):
1. TTTTTCTTGAGAGATGTCCATT  -1.17
2. TAGACAATCTACTTCCTCCATA  -0.597
3. TAGTTTTGTCTCCTTCTCCTTT  -0.485
4. TATTGAAAAACACAGCTGCTAC  -0.444
5. TGAATGAATAGTGACTTCCTTC  -0.297
6. TTTGGTATCATAGATTCTCTTG  -0.0968
7. TTTCTTTAGAAATTCCTTGTGC  0.466
8. TATACCATGATCTTCATGGTGC  0.577
9. TTTAATTGCAGACTTTTCCTGA  0.605
10. TAAGAAGCTAGTGACAACTGGA  0.82

Target: FAM181A
Test: as above
Conditions: shRNA

In order of rising sensor-assay potency score (higher = more potent):
1. TTTTCTTACCCTCATAGGGAGG  -1.8
2. TTTTCAGGTAGGGCTCAGCAGC  -1.38
3. ATCTTCACATCACTGTCGGATG  -1.37
4. TTGATGTCGCTGGACGCCAGGT  -1.09
5. AAATCCAGGAGCAGCCTCCTGG  -1.06
6. AACAAGAACAACAACTGAGATT  -1.01
7. TTGCGATGGTCCACGGAGCGGC  -0.977
8. TAGCAAGACATTCCTCCCTGTA  -0.518
9. TCGGATGCCATCACCAGGGGGC  -0.489
10. TACTTCTGGGAGAAGCGCTTGA  -0.152
11. TTAGCAAGACATTCCTCCCTGT  0.483
12. AAGAACAAGAACAACAACTGAG  0.506
